Bioassay records from PubChem.
Hits are enriched below; roughly 3.4% of the tested compounds scored in any of these assays.
proKLK7 act = proKLK7 zymogen activators, primary screen, biochemical, fluorescence intensity; purified proKLK7, EDANS-DABCYL substrate fluorescence; 100% is mature enzyme control, 0% vehicle; activation, % at 7 µM; hit rate 0.9% among 370,000; AID 652039, 2013;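 active means activation above the mean of all tested compounds plus 3 SD, computed per campaign excluding outliers beyond control limits, cut at about 13% in these data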
ADAM17 inh = ADAM17 inhibitors, primary screen, biochemical, QFRET; Disintegrin and metalloproteinase domain-containing protein 17 (Homo sapiens), P78536; recombinant ADAM17, EDANS/DABCYL FRET peptide cleavage; inhibition, % at 6.95 µM; hit rate 0.83% among 370,000; AID 720648, 2013;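 active means inhibition above the mean of compounds lying between control limits plus 3 SD, set per campaign, cut at about 8.5% in these data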;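 further: 0% = DMSO-only wells as the low control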
PLC-beta3 inh = human PLC-beta3 inhibitors, primary screen, biochemical, fluorescence. Purified PLC-beta3, fluorogenic substrate. inhibition, % at 12.2 µM. hit rate 0.18% among 370,000. AID 720704, 2013;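 further: 0% = median of compound wells on plate and 100% = full blocker control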
sPLA2-III inh = human group III sPLA2 inhibitors, primary screen, biochemical, QFRET, BODIPY PC-A2 liposome substrate; inhibition, % at 12.2 µM; hit rate 0.56% among 370,000; QFRET BODIPY PC-A2 liposome hydrolysis, fluorescence; Group 3 secretory phospholipase A2 (Homo sapiens), Q9NZ20; AID 743126, 2013;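 active means inhibition above mean plus 3 SD of compounds lying within the high and low control bounds, cut at about 19% in these data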;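 further: 0% = median of test compound wells and 100% = no enzyme DMSO wells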
ADAM10 inh = human ADAM10 inhibitors, primary screen, biochemical, QFRET, HTS; inhibition, % at 7 µM; AID 720582, 2013; hit rate 0.62% among 370,000; recombinant ADAM10, EDANS/DABCYL FRET peptide cleavage, 3 h;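 active means inhibition above a per-campaign cutoff equal to the mean of compounds falling between control-based bounds plus 3 SD, cut at about 20% in these data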;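 further: 0% = DMSO wells while the 100% control is not disclosed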
Target sequence (O14672 214-748 limits assumed): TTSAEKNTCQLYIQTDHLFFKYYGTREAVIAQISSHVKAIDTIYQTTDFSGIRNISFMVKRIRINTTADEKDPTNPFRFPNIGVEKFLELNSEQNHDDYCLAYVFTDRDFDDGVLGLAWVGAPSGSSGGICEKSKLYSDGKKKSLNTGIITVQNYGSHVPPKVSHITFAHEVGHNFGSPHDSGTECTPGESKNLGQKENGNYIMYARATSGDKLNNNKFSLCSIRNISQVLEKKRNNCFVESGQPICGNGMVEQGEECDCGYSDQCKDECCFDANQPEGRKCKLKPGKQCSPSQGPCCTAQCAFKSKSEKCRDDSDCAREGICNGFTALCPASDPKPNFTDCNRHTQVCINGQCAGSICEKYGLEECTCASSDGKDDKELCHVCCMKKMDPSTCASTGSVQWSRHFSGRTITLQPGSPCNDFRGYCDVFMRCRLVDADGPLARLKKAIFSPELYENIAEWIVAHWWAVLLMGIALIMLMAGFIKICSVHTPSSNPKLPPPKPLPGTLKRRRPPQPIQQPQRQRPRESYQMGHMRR
PLC-gamma1 inh = PLC-gamma1 enzyme inhibitors, primary screen, biochemical, fluorescence, purified enzyme; 1-phosphatidylinositol 4,5-bisphosphate phosphodiesterase gamma-1 (Homo sapiens), P19174; fluorogenic substrate; inhibition, % at 12.2 µM; hit rate 0.84% among 370,000; in the data active means inhibition above about 9.5%
ADAM10 confirm = human ADAM10 inhibitors, confirmation, biochemical, QFRET, triplicate; shares compounds with ADAM10 inh; ADAM10 QFRET peptide cleavage, EDANS fluorescence; inhibition, % at 6.95 µM; hit rate 1% among 2,100; AID 743208, 2013;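 active means inhibition above about 20% chosen separately for each screening run, limit read from the data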;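 further: 0% = DMSO wells and 100% = marimastat wells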
ADAM17 ctr = ADAM17 inhibitors, counter-screen for ADAM10 exosite inhibitor project, biochemical, QFRET, high throughput; ADAM17 QFRET peptide cleavage, EDANS fluorescence; shares compounds with ADAM10 inh; AID 743214, 2013; inhibition, % at 6.95 µM; hit rate 0.5% among 2,100;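 active means mean triplicate inhibition above the solvent-only control wells' mean plus 3 SD, cut at about 12% in these data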;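 further: 0% = DMSO wells and 100% = marimastat wells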
ADAM10 counter = ADAM10 inhibitors, counter-screen for ADAM17 exosite inhibitor project, biochemical, FRET, human ADAM10; shares compounds with ADAM17 inh; recombinant ADAM10, EDANS/DABCYL FRET peptide cleavage, 3 h; inhibition, % at 6.95 µM; hit rate 47% among 2,900; AID 743256, 2014;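 active means mean inhibition over the triplicate runs exceeds the activity threshold set in the earlier primary screen, cut at about 20% in these data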;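 further: 0% = DMSO wells and 100% = marimastat wells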
ADAM17 confirm = ADAM17 inhibitors, hit retest, confirmation, biochemical, QFRET peptide cleavage; hit rate 65% among 2,900; shares compounds with ADAM17 inh; recombinant ADAM17, EDANS/DABCYL QFRET peptide cleavage; AID 743257, 2014; inhibition, % at 6.95 µM;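 active means mean inhibition across replicates above the hit cutoff set in the primary screen, cut at about 8.5% in these data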;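 further: 0% = DMSO wells and 100% = marimastat wells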
PLCgamma1 ctr = PLC-gamma1 enzyme inhibitors, counter-screen for PLC-beta3 inhibitor project, biochemical, fluorescence; hit rate 3.1% among 3,300; inhibition, % at 12.3 µM; shares compounds with PLC-gamma1 inh; purified PLC-gamma1, fluorogenic substrate; AID 743258, 2014; in the data active means inhibition above about 9.5%
PLCbeta3 conf = PLC-beta3 inhibitor confirmation, biochemical, fluorescence, purified enzyme; shares compounds with PLC-gamma1 inh; fluorogenic substrate fluorescence; inhibition, % at 12.3 µM; hit rate 1% among 3,300; AID 743261, 2014
Starred values were filed as active, the others as inactive; i = inactive; . = no result given. Unless noted, no stated cut-off is given here; in the data, active means inhibition above about 11%; inactive means the rest.

SMILES	proKLK7 act	ADAM17 inh	PLC-beta3 inh	sPLA2-III inh	ADAM10 inh	PLC-gamma1 inh	ADAM10 confirm	ADAM17 ctr	ADAM10 counter	ADAM17 confirm	others
C=C(C)C(=O)OCC(O)COc1ccc(C(C)(C)c2ccc(OCC(O)COC(=O)C(=C)C)cc2)cc1 (configuration not stated)	-0.1	9.5*	3.2	-64.4	35.2*	0.8	7.6	1.9	33.1*	17.6*
CN(C)CC(=O)N[C@H]1C[C@@H]2O[C@H](CO)CC[C@@H]2O[C@@H]1CCc1ccc(-c2ccc(F)cc2)cc1	0.5	-4.3	-3.8	4.4	-4.8	2.5	.	.	.	.
C[C@H](O)[C@@H]1C(=O)N2CCc3c([nH]c4c(-c5ccccc5)cccc34)[C@@H]2C[C@@H]1N(C)C(=O)c1ccccc1F	2.3	-3.1	-13.2	-49.0	-17.3	-7.4	.	.	.	.
COc1ccc(-c2csc(C(C)(O)c3cccc(OC)c3)n2)cc1 (configuration not stated)	-0.4	-0.2	3.2	-9.5	1.5	1.3	.	.	.	.
Nc1nc(-c2ccccc2)c(N=Nc2ccccc2Cl)s1	0.9	15.9*	3.4	-1.8	25.6*	-0.7	14.4	4.6	39.7*	25.1*
CCn1c2ccccc2c2cc(C=Nn3c(-c4ccccn4)n[nH]c3=S)ccc21	-2.3	-20.2	-476.9	-2.1	-79.8	-367.4	.	.	.	.
Cc1occc1C(=O)N/N=C/c1ccc(OCc2ccccc2)cc1	-1.1	0.8	-1.1	5.1	20.7*	15.1*	0.2	0.1	.	.	PLCgamma1 ctr=-2.8;PLCbeta3 conf=-0.4
COC(=O)Cn1c(=NC(=O)c2cc(-c3cccs3)nc3ccccc23)sc2cc(S(N)(=O)=O)ccc21	-82.7	-151.3	i	-3.1	-356.6	i	.	.	.	.
O=C(CSc1nc2ncccc2[nH]1)N1CCOCC1	-0.3	-2.8	3.1	2.4	-11.0	0.8	.	.	.	.
CC(C)(C)OC(=O)[C@H](Cc1ccccc1)NC(=O)c1nc[nH]c1C(=O)NCc1ccccc1	0.3	11.5*	4.9	-12.2	24.6*	0.8	7.9	2.1	31.0*	16.7*
COc1ccc(C(=O)Nc2ccccc2C(=O)N2CCOCC2)cc1OC	-0.6	2.5	7.2	14.6	20.6*	9.8*	1.5	-0.5	.	.	PLCgamma1 ctr=-6.0;PLCbeta3 conf=-1.4
COCCCNC(=O)C[C@H]1C(=O)N(Cc2ccc(OC)cc2)C2=CCCCC[C@@]21C(=O)OC	-0.3	5.0	3.0	0.9	3.6	7.0	.	.	.	.
O=C1Nc2ccccc2C12Nc1ccccc1-c1nc3ccccc3n12 (configuration not stated)	0.1	-10.1	-28.5	-14.5	-23.9	-16.5	.	.	.	.
Cc1nc2sc(C(=O)NCc3ccncc3)c(N)c2c(C)c1Cl	1.4	-5.5	-313.2	6.1	-16.4	-219.4	.	.	.	.
CC(C)(C)OC(=O)NCc1ccc(CNC(=O)c2[nH]cnc2C(=O)N[C@@H](Cc2ccccc2)C(=O)OC(C)(C)C)cc1	0.0	14.3*	8.1	-5.9	41.7*	9.5*	12.2	3.3	55.7*	27.0*	PLCgamma1 ctr=-3.0;PLCbeta3 conf=0.7
O=C(Nc1cc(Cl)ccc1O)C1CC(c2c(F)cccc2Cl)=NO1 (configuration not stated)	-0.7	9.6*	-4.0	-67.5	25.9*	10.1*	8.9	3.6	18.8	11.7*	PLCgamma1 ctr=-7.2;PLCbeta3 conf=-3.1
O=C(COC(=O)c1ccccc1C(=O)OCC(=O)NCCc1c[nH]c2ccccc12)NCCc1c[nH]c2ccccc12	0.3	9.1*	5.1	-69.6	24.8*	9.9*	7.2	2.1	27.6*	10.9*	PLCgamma1 ctr=9.6*;PLCbeta3 conf=2.8
COc1ccc(C(=O)N2CCCC2(C)C(=O)O)cc1C(F)(F)F (configuration not stated)	-0.1	-3.3	2.7	8.0	-3.1	5.9	.	.	.	.
COc1ccc(CNC(=O)C2(c3ccc(Cl)cc3)CC2)cc1	0.2	3.5	10.4	3.8	20.8*	14.0*	0.0	0.1	.	.	PLCgamma1 ctr=-6.5;PLCbeta3 conf=0.9
O=C(CCNc1cc(Cl)cc(Cl)c1)c1cccs1	-0.3	7.1	4.9	-19.6	21.5*	13.5*	5.5	1.9	.	.	PLCgamma1 ctr=10.6*;PLCbeta3 conf=4.4
O=[N+]([O-])c1ccc(Nc2ccc(Cl)cc2)nc1	-0.3	5.6	-20.3	-2.6	3.7	-18.0	.	.	.	.
CCCCNC(=O)C1CCCN1C(=O)Nc1cc(C)cc(C)c1 (configuration not stated)	-0.4	1.5	-1.5	-2.5	-0.8	0.4	.	.	.	.
Cc1ccc(NC(=S)N2CCN(c3ccccn3)CC2)cc1C	0.4	2.9	0.0	18.1	20.9*	10.8*	1.2	0.9	.	.	PLCgamma1 ctr=-0.9;PLCbeta3 conf=2.1
